Assay outcomes (PubChem BioAssay)
Only some compounds are listed: those with a hit (about 3% of all), similar ones and a draw of the others.
ALOX12 inhib: blocks human 12-lipoxygenase activity; Potency, µM (titrated, usually from 57.1 µM), without a hit: at the highest dose activity change, negative = inhibition, most hits filed as inhibitors; P18054; purified 12-hLO, xylenol orange hydroperoxide absorbance; AID 1452; 0.12% of 150,000 active; also: potency is read from the fitted curve at half-maximal effect; nearly all actives have a fitted effect of over 55% in size
Target sequence (P18054 whole entry, looked up): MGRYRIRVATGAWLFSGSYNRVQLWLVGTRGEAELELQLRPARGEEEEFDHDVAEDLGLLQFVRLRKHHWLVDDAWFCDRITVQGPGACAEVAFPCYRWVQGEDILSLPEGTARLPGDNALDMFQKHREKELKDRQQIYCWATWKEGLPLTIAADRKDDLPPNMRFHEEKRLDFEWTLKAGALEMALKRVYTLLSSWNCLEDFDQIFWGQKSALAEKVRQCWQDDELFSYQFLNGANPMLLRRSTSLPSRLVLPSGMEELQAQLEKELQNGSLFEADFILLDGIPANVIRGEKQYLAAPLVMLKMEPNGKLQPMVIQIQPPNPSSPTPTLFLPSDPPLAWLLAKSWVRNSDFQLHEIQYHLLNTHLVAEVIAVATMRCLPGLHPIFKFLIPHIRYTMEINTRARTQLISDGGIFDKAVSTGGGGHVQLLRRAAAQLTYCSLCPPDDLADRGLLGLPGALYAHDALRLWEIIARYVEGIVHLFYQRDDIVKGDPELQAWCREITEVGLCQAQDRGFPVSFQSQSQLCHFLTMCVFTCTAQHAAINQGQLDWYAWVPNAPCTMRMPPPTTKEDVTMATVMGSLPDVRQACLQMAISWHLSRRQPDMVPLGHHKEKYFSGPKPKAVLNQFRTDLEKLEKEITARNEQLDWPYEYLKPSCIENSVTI
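Lipoxygenase turnover measured by absorbance at 573 and 405 nm after Fe-XO development. Human 12hLO 150 nM, arachidonate 40 uM, pH 7.0 Hepes buffer with detergent; 15 min compound preincubation, 30 min reaction.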
PNC assembly inh: perinucleolar compartment assembly inhibition. activity change (PNC), negative = inhibition, % at 10 µM. 3.1% of 140,000 active. PC3M PTB-GFP, PNC prevalence imaging, 16 h; stronger effect = lower value;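 active = readout at or below -70, meaning at least 70% loss of cells showing the perinucleolar compartment, a nuclear body marking cancer cells; inconclusive = readout between -30 and a set limit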;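 also: plate controls were DMSO wells for no effect and camptothecin positive control wells for full effect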
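Read-out is percentage of cells bearing a perinucleolar compartment, from automated 20x imaging of fixed, Hoechst-stained PC3M PTB-GFP cells. Cells were seeded 4 h, then exposed 16 h to compound (23 nl of library stock) in duplicate plates.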
IMPase inh: cell-permeable inhibitors of inositol monophosphatase (IMPase) | inhibition (IP1 accumulation), % at 46.1 µM | AID 901 | P97697 | CHO-M1 cells, IP1 accumulation, HTRF TR-FRET ratio | 120,000 tested, under 10 active; active = well fitted curve in the direction sought with a large enough effect in the signal ratio, not every such curve was filed as active; inconclusive = small, poorly fitted or top-dose-only effect, or a change in a side signal; inactive = no such curve, though single readings can be large or run the other way; the % refers to the signal ratio;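 also: cells stimulated with carbachol in lithium chloride buffer; plate controls were DMSO basal wells for no effect and reference inhibitor wells for full effect; higher means more IMPase inhibition seen as more IP1 and lower FRET ratio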
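CHO-M1, 2000 cells/well, cultured 16–30 h; cpd up to 46 uM; carbachol (50 uM solution, stimulation buffer w/ 50 mM LiCl, pH 7.4), 30 min 37C; IP-One TR-FRET, 10 min RT; Ex 320/Em 665, 620; Hill-fit AC50.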
ALOX15B inhib: inhibitors of human 15-lipoxygenase 2 (ALOX15B); O15296; purified 15hLO-2, xylenol orange hydroperoxide absorbance; Potency, µM (doses to about 57.1 µM), inactives show at the highest dose activity change, negative = inhibition, actives largely listed as inhibitors; 0.56% of 110,000 active; AID 881; also: potency is read from the fitted curve at half-maximal effect; nearly all actives have a fitted effect of over 60% in size
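Enzyme 50 nM, AA 45 uM, 25 mM Hepes pH 7.5 + 0.01% Triton X-100; cpd preinc 15 min RT, rxn 90 min RT; stop/detect with 200 uM XO + 300 uM Fe(II) in 50 mM H2SO4, 30 min; A573/A405.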
The depositor's hits bear a star; ? = inconclusive; nt = no result shown; [ ] = remark or other dose. Unless noted, calls follow the shape of the dose curve; as a rule, active = well fitted curve in the direction sought with a large enough effect; inconclusive = small, poorly fitted or top-dose-only effect, or another doubt; inactive = no such curve, though single readings can be large; an effect the other way counts as inactive or inconclusive. Unless noted, % is scaled to controls: 0 for no effect and ±100 for the full control effect.

SMILES | ALOX12 inhib | PNC assembly inh | IMPase inh | ALOX15B inhib
COc1ccc(Br)cc1C1CC(=O)N2CN(Cc3ccccc3)CSC2=C1C#N (configuration not stated) | -30% | 31 | 1 | ?
CN(C(=O)COC(=O)c1cc(NS(=O)(=O)c2cc([N+](=O)[O-])ccc2Cl)ccc1O)C1CCCCC1 | 3% | -95* | nt | nt
CCOC(=O)c1ccccc1NC(=O)c1cncc(Br)c1 | -2% | -93* | ? | 6%
CCC(C)C1NC(=O)C(CCNCS(=O)(=O)O)NC(=O)C(NC(=O)C(CCNCS(=O)(=O)O)NC(=O)C(NC(=O)C(CCNCS(=O)(=O)O)NC(=O)CCCCC(C)C)C(C)O)CCNC(=O)C(C(C)O)NC(=O)C(CCNCS(=O)(=O)O)NC(=O)C(CCNCS(=O)(=O)O)NC(=O)C(C(C)CC)NC1=O (configuration not stated) | ? | nt | nt | 4µM*
c1ccc(NCc2nnc3n2CCCCC3)cc1 | -1% | 43 | -2 | -7%
CCCCCCCCCCCCCCCC(=O)NC[C@@H](COP(=O)([O-])OCC[N+](C)(C)C)OCC | 18% | nt | 9 | -21%
O=CN1CCN(C2CC(=O)N(c3ccc(Br)cc3)C2=O)CC1 (configuration not stated) | -3% | -86* | -7 | 12%
Oc1ccc(Br)cc1C=Nc1ccc2c3c(cccc13)CC2 | -7% | -98* | nt | nt
CCCn1c(-c2ccc(F)cc2)nc2c(NCCN3CCCC3)nc(C)nc21 | -2% | nt | nt | 43%
O=c1c2c(nc3nc(Cc4ccccc4)[nH]n13)CCC2 | 3% | -90* | 4 | -2%
O=C(c1cc2n(n1)C(C(F)(F)F)CC(c1ccc(F)cc1)N2)N1CCCC1 (configuration not stated) | 0% | 0 | 2 | 20%
COc1ccc(-c2ccc(-c3cc(=O)oc4c(C(C)C)ccc(C)c34)cc2)cc1 | -1%[0.00818 µM] | nt | nt | 0%[0.0915 µM]
O=C(CNC(=O)c1cccs1)NCC(=O)OCc1ccccc1Cl | -4% | -83* | 3 | 10%
CC(=O)c1ccc(NC(=O)CSCCO)cc1 | -1% | 5 | -1 | -2%
COc1ccccc1C1NC(=O)NC(C)=C1C(=O)OC1CCCCC1 (configuration not stated) | 3% | 25 | -7 | nt
C/C(=C\c1ccccc1)C(=O)N1CCN(c2cccc(C(F)(F)F)c2)CC1 | -2% | -91* | nt | nt
CCc1cccc2c(C(=O)CSc3nncn3-c3ccccc3OC)c[nH]c12 | 20% | -13 | -5 | nt
CCOc1ccc(C(=O)Nc2ccc(NC(=O)c3ccco3)c(Cl)c2)cc1Cl | -1% | 28 | -30 | -6%
Cc1onc(-c2ccccc2Cl)c1C(=O)Nc1nnc(-c2cccc([N+](=O)[O-])c2)s1 | -5% | -108* | -3 | ?
NCCC[C@@H](CC(=O)N[C@@H]1CCNC[C@H]1C(=O)N[C@H](CC(=O)N[C@@H](CCC(=O)O)CC(=O)O)Cc1c[nH]c2ccccc12)NC(=O)C[C@H](CO)NC(=O)[C@@H]1CCCC[C@H]1N | 1% | nt | nt | nt
N#CCCn1c(=O)c(-c2cccs2)nc2cnc(N3CCNCC3)nc21 | 0% | nt | nt | 16%
COc1ccccc1/C=C/CN1CCN(c2ccccc2)CC1 | -19% | -111* | 7 | 30%
NCCOB(c1ccccc1)c1ccccc1 | ? | nt | 13 | 20µM*
CCOc1ccc(-n2c(=S)sc3c(=O)[nH]c(SCC(=O)NC(C)CC)nc32)cc1 (configuration not stated) | -4% | -83* | -4 | -9%
COc1cc(OC)cc(C(=O)NC(=S)NCCc2ccccc2)c1 | 4µM* | 33 | 10 | 7.9µM*
SMILES | ALOX12 inhib | PNC assembly inh | IMPase inh | ALOX15B inhib
O=C(O)CCC(O)=C1S(=O)(=O)OCCOS1(=O)=O | 1%[11.4 µM] | nt | nt | 0%[11.4 µM]
Cn1c(=O)c2c(nc(SCC(=O)NC34CC5CC(CC(C5)C3)C4)n2C)n(C)c1=O | 10% | -17 | 0 | 11%
CCCNS(=O)(=O)c1ccc(OCC(=O)Nc2ccccc2F)cc1 | 4% | -112* | 2 | nt
Cc1ccccc1C(=O)Nc1nc2n(n1)C(c1ccccc1)CC(=O)N2 (configuration not stated) | -1% | -22 | -1 | -3%
Cc1ccc(-c2cc(C(=O)OCC(=O)Nc3cc(C)on3)c3ccccc3n2)c(C)c1 | 0% | -82* | 8 | 14%
CC(C)NC(=O)NC(=O)COC(=O)c1ccc(OC(F)(F)F)cc1 | 1% | -89* | nt | nt
Cc1cc(Cl)cc(Br)c1OCCCN1C(=O)NC(C)(C)C1=O | 0% | -80* | 2 | -3%
CCOC(=O)N1CCN(S(=O)(=O)c2cc(Br)cc3c2N(C(=O)CC)CC3)CC1 | 3% | ? | -16 | 2%
Cc1cccc(NC(=O)N[C@@H](C)C(=O)O)c1 | 8% | -113* | 0 | 6%
CCN1C(=O)N[C@@H](c2cccc(C(F)(F)F)c2)C(C(=O)OC)=C1C | -4%[11.4 µM] | nt | nt | nt
O=C(NCc1ccc(Cl)cc1)C(=O)Nc1cccc(Br)c1 | nt | nt | -5 | nt
Cc1ccccc1OCC(=O)NNC(=O)c1ccc(-c2ccccc2)cc1 | 3% | 3 | -4 | 3%
Cc1cc(=O)c2ccccc2n1CC(=O)NCc1ccccc1 | 0% | -96* | nt | nt
N#CC12CCCCC1CC1CCCCC1(C#N)N2Cc1cccnc1 (configuration not stated) | -4% | -87* | 3 | 0%
CCc1nnc(NC(=O)CSc2nnc(-c3ccncc3)n2C)s1 | -1% | -100* | -1 | nt
Cc1cc2cc(CN(CCCO)S(=O)(=O)c3cccc4nsnc34)c(=O)[nH]c2cc1C | -6% | 28 | 6 | 7%
O=C(c1cnccn1)N1CCC2(CC1)CCN(c1ccccc1)CC2 | 3% | nt | nt | 1%
CCCCOc1c(Br)cc(/C=N/O)cc1OCC | -9% | 9 | 12 | nt
COCCN(CCOC)C(=O)c1ccc(Cc2nc3ccccc3[nH]2)cc1 | -6% | nt | nt | nt
CCc1nnc(NC(=O)C(=O)NCCOC(=O)c2ccccc2Cl)s1 | -6% | -109* | 2 | 8%
C/C(=N\NC(=O)c1ccc(Cl)c(S(=O)(=O)Nc2ccccc2Cl)c1)c1ccncc1 | 0% | -83* | nt | nt
O=C(CSc1nc2c(sc3ccccc32)c(=O)n1Cc1ccccc1)NCC1CCCO1 (configuration not stated) | 3% | 28 | -14 | -4%
CCOc1ccc(C)cc1S(=O)(=O)N1CCCCC1 | 0% | 48 | -3 | 1%
CCCCN(C)CC(O)Cn1cc(/C=C/C(=O)c2cccs2)c2ccccc21 (configuration not stated) | -6% | -100* | 1 | nt
CC(C)c1ccc(-c2nc(N3CCOCC3)[nH]c(=O)c2C#N)cc1 | -3% | -12 | -2 | -3%
SMILES | ALOX12 inhib | PNC assembly inh | IMPase inh | ALOX15B inhib
CCOC(=O)Nc1ccc2c(CN3C(=O)NC4(CCCC4)C3=O)cc(=O)oc2c1 | 1% | -100* | -15 | nt
Cc1nc(-c2ccc(NS(C)(=O)=O)cc2)cs1 | -1% | -80* | -4 | 7%
COc1ccc(C2C(C#N)=C(C)NC3=C2C(=O)c2ccccc23)cc1 (configuration not stated) | -10% | 27 | -23 | -9%
Cc1cc(/C=N/n2cnnc2)c(O)c([N+](=O)[O-])c1 | -1% | -118* | nt | nt
CC(C)(C)c1cc(C(c2cccnc2)N2CCN(CCO)CC2)cc(C(C)(C)C)c1O (configuration not stated) | -2% | 3 | 15 | 19%
NC(=O)NC(N)=O | 3% | nt | nt | -12%
COC(=O)Nc1ccc(OCc2ccccc2)cc1 | 0% | 35 | -15 | 1%
COc1ccc(NC(=O)N2CC3(CCN(C(=O)c4csnn4)CC3)C2)cc1 | 5% | nt | nt | 1%
CCCCc1c(C)c2ccc(OC)c(/C(C)=N\O)c2oc1=O | -4% | 13 | 2 | -7%
O=C(COc1ccccc1Cl)Nc1cnn(Cc2ccccc2)c1 | 0% | -94* | 2 | -3%
